Shown are actives, neighbours in structure and some others; about 19% of the full set was active somewhere.
HT1080 IDH1KD tx: kills HT-1080 cells with IDH1 knockdown; Potency, µM (titrated, usually from 46.1 µM), for the others: top-dose activity, negative = toxicity, most hits filed as cytotoxic; 2% of 360,000 active; HT-1080 IDH1 knockdown viability, ATP luminescence, 48 h; AID 686971;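 note: 0% = DMSO wells and -100% = cell-free medium wells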
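Assay cells: HT-1080 with IDH1 knockdown, 750 per well, RPMI/5% FBS. Exposure: 48 h at 37 °C following 2 h pre-incubation. Read: CellTiter-Glo luminescence; fitted concentration-response, curve class assigned.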
HT1080-NT tox: kills 2HG-producing HT-1080-NT fibrosarcoma cells | AID 686970 | HT-1080-NT fibrosarcoma viability, CellTiter-Glo ATP luminescence, 48 h | 1.6% of 360,000 active | Potency, µM (highest dose often 46.1 µM), inactives show at the top dose activity, negative = less viability, hits mostly cytotoxic;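 note: NT is the 2HG producing partner of a matched IDH1 knockdown line; 0% = DMSO-treated cells and -100% = media-only wells without cells; nearly all actives have a fitted effect of over 55% in size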
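HT-1080-NT; 750 cells/well; 5% FBS RPMI; 48 h compound, 37 degrees C; CellTiter-Glo luminescence; curve fitting and curve-class assignment.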
DT40 TDP1 CPT: growth inhibition of DT40 Tdp1-/-;hTDP1 cells with camptothecin (screen for TDP1 inhibitors). chicken DT40 Tdp1-/-;hTDP1 cells + 20 nM CPT, ATP luminescence, 48 h. Potency, µM (titrated, usually from 46.2 µM), without a hit: top-dose activity change, negative = growth inhibition, hits mostly inhibitors. 12% of 420,000 active. AID 686979; note: nearly all actives have a fitted effect of over 55% in size
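Chicken DT40 Tdp1-/- cells stably complemented with human TDP1 were seeded at 400 cells/well in medium containing 20 nM camptothecin, exposed to pin-transferred compounds, and grown at 37 °C for at least 48 hr. Viability was read as ATP luminescence.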
TDP1 cell noCPT: qHTS for Inhibitors of human tyrosyl-DNA phosphodiesterase 1 (TDP1): qHTS in cells in absence of CPT; 15% of 420,000 active; Potency, µM (series often up to 46.2 µM), for the others: at the highest dose activity change, negative = growth inhibition, hits mostly inhibitors; DT40 Tdp1-/- hTDP1 cells, no CPT, ATP luminescence, 48 h; note: nearly all actives have a fitted effect of over 55% in size
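Chicken DT40 Tdp1-/- cells complemented with human TDP1, screened without camptothecin (DMSO vehicle only), 400 cells/well. Compounds pin-transferred, cells incubated at 37 °C for at least 48 hr. Growth read as ATP-dependent luminescence (CellTiter-Glo, 30 min at RT).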
KB-3-1 cytotox: kills parental KB-3-1 adenocarcinoma cells; KB-3-1 viability, CellTiter-Glo ATP luminescence, 72 h; Potency, µM (doses to about 46.1 µM), hits mostly cytotoxic; 1.4% of 400,000 active; AID 1347075; note: nearly all actives have a fitted effect of over 60% in size
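72 h, 37 °C compound treatment of KB-3-1 parental cells; CellTiter-Glo added, 10 min, luminescence read. Data corrected against DMSO-only plates and normalized before curve fitting.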
KB-V1 MDR tox: KB-V1 MDR subline cytotoxicity. AID 1347076. Potency, µM (titrated, usually from 46.1 µM), hits mostly cytotoxic. KB-V1 MDR cells viability, CellTiter-Glo, 72 h. 3.4% of 400,000 active; note: nearly all actives have a fitted effect of over 60% in size
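Cells of the MDR subline KB-V1 are plated, dosed with compound at multiple concentrations, and incubated 72 h at 37 degrees C; CellTiter-Glo is then added and luminescence read after 10 min.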
Starred values were filed as active, the others as inactive; i = inactive; ? = inconclusive; · = no result shown; [ ] = another dose, or the depositor's remark. Calls come from the whole dose curve; as a rule, active = well fitted curve in the direction sought with a large enough effect; inconclusive = small, poorly fitted or top-dose-only effect, or another doubt; inactive = no such curve, though single readings can be large; an effect the other way counts as inactive or inconclusive. Unless noted, % is set by controls: 0 for no effect and ±100 for the full control effect; potency is the fitted concentration of half-maximal effect.

SMILES | HT1080 IDH1KD tx | HT1080-NT tox | DT40 TDP1 CPT | TDP1 cell noCPT | KB-3-1 cytotox | KB-V1 MDR tox
CSc1ccc(Cl)c(C(=O)NNC(=O)c2cccs2)c1 | 25.0% | 23.8% | 6.4% | -16.7% | i | i
CC(C)(C)C(=O)NC(c1ccccc1)c1c(O)ccc2ccccc12 (configuration not stated) | 13.1% | 20.9% | ? | ? | i | i
CCOC(=O)c1sc(NC(=O)c2cc3nc(-c4ccc(Br)cc4)cc(C(F)(F)F)n3n2)c(C(=O)OCC)c1C | · | · | ? | 23.1µM* | ? | i
CCNc1ncc2nc(-c3ccccc3)c(=O)n(-c3ccc(OC)cc3)c2n1 | · | · | 7.31µM* | 0.517µM* | · | ·
COC(=O)c1sc(NC(=O)c2oc3ccccc3c2C)nc1C | -2.3% | -1.1% | ? | 3.66µM* | i | i
O=C(CSC1=Nc2ccccc2C2CC=NN12)Nc1ccc2c(c1)OCO2 (configuration not stated) | ? | ? | 7.31µM* | 23.1µM* | i | i
CC1CCc2sc(C(=O)NN=C3CCCC3)cc2C1 (configuration not stated) | -12.3% | 5.0% | -10.2% | -29.3% | ? | i
O=C(Nc1cccnc1)c1ccc(-c2ccccc2)cc1 | -0.2% | -3.5% | -11.2% | ? | i | i
CCc1nn2c(=O)c(S(=O)(=O)Nc3ccc(Br)cc3F)c(C)nc2s1 | · | · | -28.3% | -25.2% | i | i
O=C(O)c1ccc(CN2C(=O)CSC2=S)cc1 | 3.5% | -1.5% | 18.4µM* | 18.4µM* | ? | i
CCOC(=O)c1ccccc1NC(=O)c1cccs1 | -1.1% | 4.6% | 4.0% | -9.5% | i | i
COc1ccc(CC(=O)NCCc2csc(-c3cccc(F)c3)n2)cc1OC | · | · | -19.2% | ? | i | i
O=C(Nc1cccc(-c2csc(Nc3ccc(Cl)cc3)n2)c1)c1cccc(C(F)(F)F)c1 | ? | ? | ? | 20.6µM* | ? | i
CCc1ccc(-c2nc(CSCC(=O)N3CCN(c4ccccn4)CC3)c(C)o2)cc1 | ? | 2.0% | 23.1µM* | 18.4µM* | ? | 18.4µM*
Cc1nc(SCC(=O)Nc2ccc(F)cc2)c(C#N)c(C)c1CC(=O)c1ccc(Br)cc1 | -11.3% | -14.1% | 16.4µM* | ? | 16.4µM* | ?
CCCCNc1ccc(C(CC(N)=O)NC(=O)c2ccccc2)cc1[N+](=O)[O-] (configuration not stated) | -0.4% | -2.2% | 18.4µM* | 14.6µM* | i | i
Cc1ccc(CNC(=O)CCc2c(C)nc3c(-c4ccc(F)cc4)c(C)nn3c2C)cc1 | · | · | -14.0% | -4.4% | i | i
Cc1ccc2nc(N3CCC(C(=O)N4CCN(c5cccc(C)c5C)CC4)CC3)[nH]c2c1 | · | · | 2.91µM* | 5.8µM* | ? | i
COc1ccc(C)cc1S(=O)(=O)N(CC(=O)NCc1ccc(Cl)cc1)Cc1ccccc1 | ? | ? | 20.6µM* | ? | i | ?
Cc1cccc(NC(=O)c2oc3ccc(S(=O)(=O)N(C)C4CCCCC4)cc3c2C)c1C | · | · | 10.3µM* | 8.2µM* | · | ·
CCNc1ncnc2c1cnn2C | 18.8% | 10.8% | -1.1% | -9.3% | i | i
COc1ccc(OC)c(NC(=O)c2oc(=O)c3ccccc3c2-c2ccccc2)c1 | · | · | ? | 20.6µM* | ? | i
Cc1nn(CCC(=O)N2CCN(c3ccccc3)CC2)c(C)c1S(=O)(=O)N1CCCC1 | · | · | 18.4µM* | ? | i | i
O=c1[nH]c2cc3c(cc2cc1C(c1nnnn1CC1CCCO1)N1CCCC1)OCO3 (configuration not stated) | 1.4% | 3.3% | -6.8% | -14.8% | i | i
